Here are results for twelve sequences from the supplement of paper PMC6555819.

Common to all, as to assay: PBM binding z-score (relative to random genomic background probes); higher = stronger binding; sequences stand for … in GC…GCGATTGACAGCGTAGAATGAAGG
Experiment [1] relates to FXR:RXRa (NR concentration 270 nM, RXRa partner concentration 90 nM). The method, boiled down:
(§1)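 Custom Agilent 4×180K protein-binding microarrays carried double-stranded probes. Their 34-nt variable regions held direct-repeat seeds, single-nucleotide variants, half-site ablations and random human genomic background sequences. Arrays were incubated 1 h with ligand-free nuclear receptor dimers in PBS pH 7.4, 2% milk, 0.02% Triton X-100, 1 mM DTT, 0.2 mg/mL BSA and 0.4 mg/ml salmon testes DNA. Antibodies against each partner (one per run) detected binding, and scanned fluorescence was regression-normalized. Binding z-scores use random background probes as reference.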

The test system of experiment [2] is LXRa:RXRa (NR concentration 270 nM, RXRa partner concentration 90 nM). An outline of the steps: as §1
In experiment [3] the test system is LXRa homodimer (NR concentration 270 nM). An outline of the steps: as §1
Experiment [4] deals with LXRb:RXRa (NR concentration 270 nM, RXRa partner concentration 90 nM). An outline of the steps:
as §1

Experiment [5] has as its system LXRb homodimer (NR concentration 270 nM). An outline of the steps: as §1
Experiment [6] concerns PPARa:RXRa (NR concentration 270 nM, RXRa partner concentration 90 nM). The method, boiled down:
as §1

Experiment [7] relates to PPARg:RXRa (NR concentration 180 nM, RXRa partner concentration 90 nM). The method, boiled down:
as §1

The subject of experiment [8] is PPARg:RXRa 270nM:90nM, anti-RXR (NR concentration 270 nM, RXRa partner concentration 90 nM). The method, boiled down:
as §1

The test system of experiment [9] is PPARg:RXRa 30nM:10nM, anti-RXR (NR concentration 30 nM, RXRa partner concentration 10 nM). The method, boiled down:
as §1

The test system of experiment [10] is PPARg:RXRa 90nM:30nM, anti-RXR (NR concentration 90 nM, RXRa partner concentration 30 nM). The method, boiled down: as §1

As for TGAATGAGGTTATAAGATCAGGGAACGTTGCAAA, the PBM binding z-score in experiment [1] was 1.18; in experiment [2] it was 1.31; in experiment [3] it was -0.538; in experiment [4] it was 0.8; in [5], -0.0754; in experiment [6], 2.61. Besides, the PBM binding z-score was found to be 1.22 in [7], 1.75 in experiment [8], 0.754 in [9] and 1.38 in experiment [10].
As to AGAATGAGGTTACAAAAGATCAGGGAAACGCTTG, the PBM binding z-score in experiment [1] was 1.59; in experiment [2], 6.22; in experiment [3], -0.11; in experiment [4], 3.07; in experiment [5], 0.0675; in experiment [6], 3.05. The PBM binding z-score came to 2.31 in experiment [7], 2.26 in experiment [8], 0.772 in experiment [9] and 1.54 in [10].
Consider TCTAGTTGGTCACGGAGGTCACACCCGACGGGTA, for which the PBM binding z-score worked out at 3.19 in experiment [1]; 3.31 in experiment [2]; 2.4 in experiment [3]; 3.2 in [4]; 0.762 in experiment [5]; 3.73 in [6]. Moreover, the PBM binding z-score in experiment [7] amounted to 3.54; in experiment [8] it was 4.03; in experiment [9] it was 3.5; in experiment [10] it was 3.66.
For TTACCAAGGTGAAGGTCGTTGCTCCCTCTGTAGA, the PBM binding z-score is 2.26 in experiment [1]; 1.91 in [2]; 0.0546 in experiment [3]; 1.46 in experiment [4]; -0.474 in [5]; 2.7 in [6]. For the same sequence, the PBM binding z-score in experiment [7] was 2.96; in [8], 4.34; in experiment [9] it was 2.21; in experiment [10], 3.83.
In the case of AGAATGAGGTTACCAAAGATCAGCGAAACGCTTG, the PBM binding z-score was 1.92 in [1]; 6.09 in experiment [2]; -0.342 in experiment [3]; 3.38 in experiment [4]; -0.405 in [5]; 3.24 in experiment [6]. For the same sequence, the PBM binding z-score in experiment [7] is 2.63; in experiment [8], 2.59; in experiment [9], 0.865; in [10], 1.64.
For CTCGAAAGGTCGTGCTCAGGTGAGTAGACCAAAC, the PBM binding z-score is 5.65 in [1]; 3.86 in experiment [2]; -0.195 in experiment [3]; 3.08 in experiment [4]; 0.0468 in [5]; 4.81 in [6]. In addition, the PBM binding z-score is 2.71 in [7], 3.96 in [8], 0.899 in [9] and 2.88 in experiment [10].
TCGAGAAGGTTAGGGGCATTCAGAATGGCGTCGA: the PBM binding z-score in experiment [1] was 0.95; in [2], 0.839; in experiment [3], -0.359; in experiment [4] it was 1.38; in [5] it was -0.293; in experiment [6], 1.83. Also, the PBM binding z-score came out at 0.297 in experiment [7], 1.19 in experiment [8], 2.23 in experiment [9] and 1.43 in [10].
CGCGAAAGGTCGTGCTCAGGTGAGTATACCAAAC: the PBM binding z-score in [1] is 5.65; in experiment [2] it was 3.9; in [3], 0.199; in experiment [4], 3.55; in [5] it was -0.0921; in experiment [6], 4.89. The PBM binding z-score in [7] came to 3.65; in experiment [8], 4.46; in experiment [9] it was 0.769; in [10] it was 2.86.
Regarding TTACCAAGGTGAAAGGTCGTCGATGCACGCCTTG, the PBM binding z-score in [1] was 3.2; in experiment [2], 3.29; in experiment [3], 0.0373; in experiment [4], 2.77; in [5] it was -0.541; in experiment [6] it was 5.6. In addition, the PBM binding z-score in [7] was determined as 9.29; in experiment [8] it was 8.47; in experiment [9], 7.23; in experiment [10], 9.
ACTTACGGATCAACGAGGTTATAGCACGCGTATA: the PBM binding z-score in experiment [1] is 0.716; in experiment [2], 0.914; in experiment [3], 0.686; in experiment [4] it was 1.25; in experiment [5], 0.594; in experiment [6] it was 1.47. In addition, the PBM binding z-score in experiment [7] turned out to be 0.98; in [8] it was 0.564; in [9] it was 0.453; in [10] it was 0.486.
As to CGTCCAAGGTCAATGCTAGGACAGTGAAAGCATT, the PBM binding z-score in [1] is 6.19; in [2], 4.43; in [3] it was 0.325; in experiment [4], 3.53; in experiment [5] it was 0.27; in experiment [6], 5.19. The PBM binding z-score in [7] stood at 3.96; in experiment [8], 4.09; in [9] it was 1.22; in [10], 2.76.
In the case of CCTAGCAGGCCAGGGTCACTTAAGCATTTCGCTT, the PBM binding z-score in experiment [1] was 1.75; in experiment [2], 1.64; in experiment [3], -0.562; in experiment [4], 1.91; in experiment [5] it was -1.39; in [6], 2.77. The PBM binding z-score in experiment [7] was 0.597; in experiment [8], 1.54; in [9], -0.349; in experiment [10], 0.831.
